In PubChem BioAssay AID1159580 (chemical genetic matrix, 2015):
“And” between values parts separate entries of the source, which are not always exact repeats. Equal values may be shown once. The whole screen tested about 5,500 compounds, of which about 2,000 (36%) were called active. About 18% were inconclusive and are not listed. No stated cut-off is given here; in the data, active means normalized growth mostly below about 0.91 (no sharp cut-off); inconclusive means no clear call, values can overlap the other calls; inactive means mostly above about 0.92. The list shows a part of the results.

Assay: chemical genetic growth profiling, strain panel (AID 1159580);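 further: tested at 20 µM; growth read once vehicle control cultures reached saturation at 30 °C; 1 = growth at the plate median or of vehicle wells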
Conditions: S. cerevisiae deletion strains, growth OD

Measured: normalized growth

COc1cc(NS(=O)(=O)c2ccc(N)cc2)nc(OC)n1
inactive: locus YAL021C, strain ccr4, stronger effect = lower value 0.976 | locus YAL026C, strain drs2, stronger effect = lower value 0.982 | locus YAL030W, strain snc1, stronger effect = lower value 0.976 | locus YBL061C, strain skt5, stronger effect = lower value 0.97 | locus YBR009C, strain hhf1, stronger effect = lower value 0.977 | locus YBR021W, strain FUR4, stronger effect = lower value 0.983 | locus YBR023C, strain chs3, stronger effect = lower value 0.977 | locus YBR171W, strain sec66, stronger effect = lower value 0.968 | locus YBR229C, strain ROT2, stronger effect = lower value 0.987 | locus YBR231C, strain swc5, stronger effect = lower value 0.971 | locus YBR279W, strain paf1, stronger effect = lower value 0.961 | locus YCL011C, strain gbp2, stronger effect = lower value 0.986 | locus YCL016C, strain dcc1, stronger effect = lower value 0.978 | locus YCL029C, strain bik1, stronger effect = lower value 0.978 | locus YCL061C, strain MRC1, stronger effect = lower value 0.97 | locus YCL069W, strain vba3, stronger effect = lower value 0.985 | locus YCR088W, strain abp1, stronger effect = lower value 0.962 | locus YDL005C, strain med2, stronger effect = lower value 0.979 | locus YDL035C, strain GPR1, stronger effect = lower value 0.976 | locus YDL040C, strain nat1, stronger effect = lower value 0.963 | locus YDL074C, strain BRE1, stronger effect = lower value 0.995 | locus YDL101C, strain DUN1, stronger effect = lower value 0.985 | locus YDL134C, strain PPH21, stronger effect = lower value 0.968 | locus YDL185W, strain tfp1, stronger effect = lower value 0.982 | locus YDL192W, strain arf1, stronger effect = lower value 0.984 | locus YDR001C, strain nth1, stronger effect = lower value 0.978 | locus YDR069C, strain doa4, stronger effect = lower value 0.957 | locus YDR101C, strain arx1, stronger effect = lower value 0.999 | locus YDR137W, strain rgp1, stronger effect = lower value 0.984 | locus YDR150W, strain NUM1, stronger effect = lower value 0.999 | locus YDR159W, strain sac3, stronger effect = lower value 0.933 | locus YDR162C, strain NBP2, stronger effect = lower value 0.98 | locus YDR195W, strain ref2 0.942 | locus YDR297W, strain sur2, stronger effect = lower value 0.983 | locus YDR318W, strain mcm21, stronger effect = lower value 0.989 | locus YDR334W, strain swr1, stronger effect = lower value 0.974 | locus YDR335W, strain msn5, stronger effect = lower value 0.981 | locus YDR388W, stronger effect = lower value 0.977 | locus YDR392W, strain spt3, stronger effect = lower value 0.984 | locus YDR502C, strain sam2, stronger effect = lower value 0.98 | locus YEL003W, strain gim4, stronger effect = lower value 0.991 | locus YEL037C, strain rad23, stronger effect = lower value 0.965 | locus YEL061C, strain CIN8 (second series), stronger effect = lower value 0.986 | locus YEL061C, strain CIN8, stronger effect = lower value 1 | locus YER015W, strain faa2, stronger effect = lower value 0.99 | locus YER016W, strain bim1, stronger effect = lower value 0.988 | locus YER110C, stronger effect = lower value 0.972 | locus YER111C, strain swi4, stronger effect = lower value 0.973 | locus YER155C, strain BEM2 (second series), stronger effect = lower value 0.95 | locus YER155C, strain BEM2, stronger effect = lower value 0.996 | locus YER167W, strain BCK2, stronger effect = lower value 0.977 | locus YFR010W, strain ubp6, stronger effect = lower value 0.976 | locus YGL078C, strain dbp3, stronger effect = lower value 0.985 | locus YGL086W, strain mad1, stronger effect = lower value 0.997 | locus YGL167C, strain pmr1, stronger effect = lower value 0.976 | locus YGL173C, strain kem1, stronger effect = lower value 0.951 | locus YGL227W, strain vid30, stronger effect = lower value 0.97 | locus YGL240W, strain doc1, stronger effect = lower value 0.97 | locus YGL248W, strain PDE1, stronger effect = lower value 1.01 | locus YGL253W, strain hxk2, stronger effect = lower value 0.977 | locus YGR078C, strain PAC10, stronger effect = lower value 1.01 | locus YGR135W, strain pre9, stronger effect = lower value 0.979 | locus YGR229C, strain SMI1, stronger effect = lower value 0.982 | locus YGR252W, strain gcn5, stronger effect = lower value 1.03 | locus YHR013C, strain ard1, stronger effect = lower value 0.988 | locus YHR027C, strain rpn1, stronger effect = lower value 0.981 | locus YHR030C, strain SLT2, stronger effect = lower value 0.986 and 0.975 | locus YHR079C, strain IRE1 (second series), stronger effect = lower value 0.991 | locus YHR079C, strain IRE1, stronger effect = lower value 0.978 | locus YHR094C, strain hxt1, stronger effect = lower value 0.98 | locus YHR129C, strain ARP1, stronger effect = lower value 0.985 | locus YHR142W, strain chs7, stronger effect = lower value 0.969 | locus YHR200W, strain rpn10, stronger effect = lower value 0.993 | locus YIL066C, strain RNR3, stronger effect = lower value 0.982 | locus YIL073C, strain SPO22, stronger effect = lower value 0.87 | locus YIL125W, strain kgd1, stronger effect = lower value 0.994 | locus YIR030C, strain dcg1, stronger effect = lower value 0.997 | locus YJL092W, strain hpr5, stronger effect = lower value 0.982 | locus YJL095W, strain BCK1 (second series), stronger effect = lower value 0.963 | locus YJL095W, strain BCK1, stronger effect = lower value 1.03 and 0.977 | locus YJL115W, strain asf1, stronger effect = lower value 0.966 | locus YJL129C, strain trk1, stronger effect = lower value 0.969 | locus YJL134W, strain LCB3, stronger effect = lower value 0.986 | locus YJL154C, strain vps35, stronger effect = lower value 0.965 | locus YJL164C, strain tpk1, stronger effect = lower value 1 | locus YJL166W, strain qcr8, stronger effect = lower value 0.978 | locus YJL168C, strain set2, stronger effect = lower value 0.989 | locus YJL187C, strain SWE1 (second series), stronger effect = lower value 0.994 | locus YJL187C, strain SWE1, stronger effect = lower value 0.976 | locus YJR043C, strain POL32, stronger effect = lower value 0.982
